The results in this text go back to PubChem BioAssay AID1460 (National Center for Advancing Translational Sciences (NCATS), 2008).

The structures appear in SMILES notation. Out of some 270,000 compounds screened, about 5,800 (2.1%) were called active. A call without a number means that no potency is given here. Another 16% or so got no clear call; they are omitted. This is one part of a sample in which actives are shown more often than they occur. The call rests on the fitted dose curve; in most records, active means well fitted inhibition curve with a large enough effect; inconclusive means small, poorly fitted or top-dose-only effect; inactive means flat fitted curve, though single readings scatter.
Potency means the concentration at half of the fitted maximal effect.

Microtubule-associated protein tau (Homo sapiens), sequence (P10636 561-689 P618L limits assumed): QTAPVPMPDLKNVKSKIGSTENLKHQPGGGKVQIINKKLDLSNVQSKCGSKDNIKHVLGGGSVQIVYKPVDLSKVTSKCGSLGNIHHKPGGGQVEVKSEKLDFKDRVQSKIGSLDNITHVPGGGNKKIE

This test concerns the target Microtubule-associated protein tau (Homo sapiens) (UniProt P10636). Nature of the test: qHTS for Inhibitors of Tau Fibril Formation, Thioflavin T Binding. Further: nearly all actives have a fitted effect of over 55% in size. The following applies: recombinant tau K18 P301L (four-repeat tau fragment), heparin-induced fibrillization, ThT fluorescence; series mostly up to 57.4 µM. The text has this: NIH Molecular Libraries Probe Production Network [MLPCN]
NIH Chemical Genomics Center [NCGC]
Assay Provider: Carlo Ballatore, University of Pennsylvania
The microtubule-associated protein tau is an abundant protein in the axons of neurons that stabilizes microtubules. With its ability to modulate microtubule dynamics, tau contributes directly or indirectly, to key structural and regulatory cellular functions. Particularly important is the influence tau exerts on axonal transport, which allows signaling molecules, trophic factors and other essential cellular constituents to travel along the axons. Under pathological conditions, tau becomes sequestered into insoluble aggregates called neurofibrillary tangles. This phenomenon is believed to have pathological consequences by promoting axonal transport deficits that ultimately lead to synaptic dysfunction and neuronal loss. To identify inhibitors of tau aggregation, a heparin-induced tau fibril formation assay was used that employed a recombinantly expressed fragment of tau, K18 (Q242-E372), bearing a P301L mutation (Gustke et al. 1994; Hong et al. 1998). This assay monitors tau fibrillization by Thioflavin T (ThT) fluorescence.
Gustke, N., B. Trinczek, et al. (1994). "Domains of tau protein and interactions with microtubules." Biochemistry 33(32): 9511-22.
Hong, M., V. Zhukareva, et al. (1998).
Li, W. and V. M. Lee (2006).
von Bergen, M., S. Barghorn, et al. (2001). "Mutations of tau protein in frontotemporal dementia promote aggregation of paired helical filaments by enhancing local beta-structure." J Biol Chem 276(51): 48165-74.
NCGC Assay Protocol Summary:
For screening, 2 uL/well human K18 P301L (15 uM unlabeled and 0.24 uM Alexa 594-labeled tau, final concentrations) in reagent buffer (100 mM sodium acetate pH 7) was dispensed into black solid 1536-well plates (Grenier) using a solenoid-based dispenser. Following transfer of 23 nL compound or DMSO vehicle by a pin tool, 2 uL/well heparin (20 uM final concentration) in reagent buffer was added and the plate centrifuged 15 s at 1000 RPM. Plates were incubated 6 hr at 37 C and then 1 uL/well ThT (30 uM final concentration) was added. After a 1 hr ambient incubation, the plates were read by an Envision (Perkin Elmer) to monitor ThT fluorescence (450/8 nm excitation and 510/23 nm emission).
Keywords: NIH Roadmap, MLPCN, MLI, MLSMR, NCGC, qHTS, tau, tauopathies, Alzheimer's disease, fibril, neurodegeneration, aggregation
A general note: In qHTS, concentration-response curves come from the screen itself.
Consider `CC(=O)N1CCN(c2ccc(NCc3ccc(C(C)C)cc3)cc2)CC1`, for which the Potency was 12.6 µM (active).
`O=C(NCCc1ccccc1)C(=O)NCC(c1ccco1)S(=O)(=O)c1ccccc1` (stereo not given): the Potency result is “inactive”.
Under `CCCN1C(=O)C(O)(CC(=O)c2ccc(CC)cc2)c2cc(Br)ccc21` (stereo not given) stands “inactive”; under `COc1ccc(N2C(=O)CS(=O)(=O)C23C(=O)N(Cc2ccc(C)cc2)c2ccccc23)cc1Cl` (stereo not given), “inactive”.
For `O=C(c1ccc(Cl)cc1)c1ccc(OCC(O)CN2CCCCC2)cc1` (stereo not given), the Potency entry is “inactive”.
In the case of `CCc1nnc(NC(=O)/C=C/c2ccc(C)o2)s1`, the Potency entry is “inactive”.
On to `COC(=O)c1cc(NC(=O)c2sc3ccccc3c2Cl)cc(C(=O)OC)c1`, for which the Potency entry is “inactive”.
For `CNc1ccc(-c2nc(-c3ccco3)no2)cc1[N+](=O)[O-]`, the Potency result is “inactive”.
`O=C(NCc1ccccn1)c1ccc2nc(-c3ccco3)c(-c3ccco3)nc2c1`: the Potency was 12.6 µM (active).
As to `CCCCOc1ccc(CN2C(=O)C(=O)c3cc(Br)cc(C)c32)cc1OC`, the Potency was 28.2 µM (active).
Regarding `CCOC(=O)c1[nH]c2ccc(OC)cc2c1NC(=O)CCN1CCN(Cc2ccccc2)CC1`, the Potency result was “inactive”.
Then `CCOC(=O)Cc1csc(NC(=O)CSc2ccc(Br)cc2)n1`, with “inactive”; and `CCCCNC(=O)Nc1c(C)cc(SC#N)cc1C`, with 22.4 µM (active).
Then `CCCCc1nnc(NC(=O)CSc2nc(C)cc(=O)[nH]2)s1`, with “inactive”; and `CCCOc1ccc(NC(=O)CC2C(=O)N(c3ccccc3)C(=O)N2Cc2ccco2)cc1` (stereo not given), with “inactive”; and `Cc1ccc(-c2cc(-c3coc4ccccc4c3=O)c3c(n2)-c2cc(Cl)ccc2OC3)cc1`, with “inactive”.
Then `Cc1ccc(S(=O)(=O)c2cn(Cc3ccccc3)c3cc(N4CCCC4)c(F)cc3c2=O)c(C)c1`, with “inactive”; and `COC(=O)c1[nH]c2ccc(Br)cc2c1NC(=O)Oc1ccccc1`, with 15.8 µM (active).
For the molecule `CC1(C)CC(CC(=O)O)C(=O)O1` (stereo not given), the Potency entry is “inactive”.
For `CCCCn1c(=O)c2oc3ccccc3c2n(CC(=O)Nc2ccccc2OC)c1=O`, the Potency result was “inactive”.
Then `Cc1ccc(-n2ncc(C(=O)N(C)Cc3ccccc3)c2-n2cccc2)cc1`, with “inactive”; and `COc1cccc(CNC(=O)C(=O)NCC(c2cccs2)S(=O)(=O)c2ccccc2)c1` (stereo not given), with “inactive”; and `CN(CC(=O)Nc1ccc(N2CCOCC2)cc1)CC(=O)Nc1ccccc1[N+](=O)[O-]`, with “inactive”.
As to `CC1CCCN(c2nc3c(S(=O)(=O)c4ccc(C(C)C)cc4)nnn3c3ccsc23)C1` (stereo not given), the Potency result is “inactive”.
On to `Cc1ccc(Nc2c(-c3ccc(N(C)C)cc3)nc3nc[nH]n23)cc1`, for which the Potency was 14.1 µM (active).
On to `CCOC(=O)c1c(NC(C)=O)c2c3c(sc2n1Cc1c(C)cc(C)cc1C)CCCC3`, for which the Potency entry was “inactive”.
Regarding `CNC(=O)CN1C(=O)c2cccnc2Sc2ccccc21`, the Potency result is “inactive”.
As to `CC1=C/C(=N\OS(=O)(=O)c2ccccc2)C=CC1=O`, the Potency was 3.16 µM (active).
Take `CCc1cccc(NC(=O)CN(c2ccc(C)c(C)c2)S(=O)(=O)c2ccsc2C(=O)OC)c1`: the Potency entry is “inactive”.
With `Cc1ccc(NC(=O)CSc2nc3c(c(=O)[nH]2)CN(Cc2ccc4c(c2)OCO4)CC3)cc1C`, the Potency result was “inactive”.
Take `Cc1ccc(-n2c(C)cc(/C=N/Nc3ccc([N+](=O)[O-])cn3)c2C)c(C)c1`: the Potency is 3.98 µM (active).
On to `O=C(CSCc1cnn(-c2ccccc2)c1-n1cccc1)NCc1ccc(Cl)cc1`, for which the Potency entry was “inactive”.
Under `COc1ccccc1CNC(=O)c1ccc(-n2c(C)cc3c2CCCC3)cc1` stands “inactive”; under `COc1ccc(/C=C2/SC(=O)N(CCCCCC(=O)Nc3ccccc3C(=O)O)C2=S)cc1`, 11.2 µM (active); under `CN(C)/C=C1/C(=O)Nc2ccccc21`, “inactive”.
Then `Cc1cccc(C(=O)NNC(=O)c2cccc([N+](=O)[O-])c2)c1`, with “inactive”; and `Cc1ccc(CNC(=O)CCC(=O)N2Cc3ccccc3Oc3ncccc32)cc1`, with “inactive”.
Turning to `Cc1c(C=O)n(C)n(-c2ccccc2)c1=O`, the Potency result was “inactive”.
As to `O=[N+]([O-])c1cccc2ncccc12`, the Potency entry is “inactive”.
As for `Cc1ccc(-c2csc(NNC(=O)c3ccccc3)n2)cc1`, the Potency was 12.6 µM (active).
In the case of `O=C(c1ccncc1)c1ccc([N+](=O)[O-])cc1`, the Potency result was “inactive”.
Then `CCc1ccc2ncc3c(-c4ccc(C)cc4)nn(CC(=O)NCc4ccccc4)c3c2c1`, with “inactive”.
Consider `COc1ccc(-c2nc3scc(CCNS(=O)(=O)c4cc(F)ccc4OC)n3n2)cc1OC`, for which the Potency entry was “inactive”.
Consider `O=C(CCC(=O)c1cccs1)NCc1ccccc1`, for which the Potency result was “inactive”.
Take `CCS(=O)(=O)N1CCc2cc(C(=O)NCc3ccc(OC)cc3)ccc21`: the Potency entry is “inactive”.
Then `CCOc1cccc(/C=N/N2C(=O)CSC2=S)c1O`, with 22.4 µM (active); and `CCOC(=O)c1sc(NC(=O)COc2ncnc3ccccc23)c(C(=O)OCC)c1C`, with “inactive”; and `COc1ccc(NC(=O)CSc2nccn2Cc2ccc3c(c2)OCO3)cc1`, with “inactive”.
`COc1cc(OC)nc(NC(=O)CCl)n1`: the Potency entry was “inactive”.
Turning to `COc1cccc(C(=O)Nc2ccc(N3CCCC3)cc2)c1`, the Potency is 14.1 µM (active).
On to `O=C(Cn1ncn2nc(-c3cccs3)cc2c1=O)NCc1cccc(Br)c1`, for which the Potency entry is “inactive”.
Consider `COC(=O)c1cc(S(=O)(=O)N2CCN(c3cc(Cl)ccc3C)CC2)c[nH]1`, for which the Potency result is “inactive”.
Under `COC/C=C/C1=CC2=CC(=O)C(C)(OC(=O)CCC(=O)OC)C(=O)C2=CO1` (stereo not given) stands 15.8 µM (active); under `Cc1ccc(/C=C/C(=O)Nc2cc(S(=O)(=O)N3CCCCCC3)ccc2OCC(F)(F)F)o1`, “inactive”; under `COc1ccccc1CCNC(=O)c1cccn1-c1nnc(N2CCCCC2)s1`, “inactive”.
As to `CCOc1cccc(CNC(=O)c2ccc(N3CCCC3)c(NC(=O)Nc3ccccc3CC)c2)c1`, the Potency result is “inactive”.
Consider `COc1cc(Cl)c(NC(=O)CC(C)S(=O)(=O)c2cc3c(cc2C)NC(=O)CO3)c(OC)c1` (stereo not given), for which the Potency entry was “inactive”.
Then `CC(=O)Oc1c2c(c3c(c1CC=C(C)C)O[C@@]14C(=CC5CC1C(C)(C)OC4(C/C=C(\C)C(=O)O)C5=O)C3=O)OC(C)(CCC=C(C)C)C=C2` (stereo not given in full), with 31.6 µM (active).
Regarding `O=C(NCCc1c[nH]c2ccccc12)C(=O)NCC1CCCO1` (stereo not given), the Potency result is “inactive”.
`O=C(c1ccccc1)c1ccc(OCC(O)CN2CCCC2)cc1` (stereo not given): the Potency entry is “inactive”.
For the molecule `COc1ccccc1CSc1nc2ccccc2[nH]1`, the Potency result was “inactive”.
For `Cc1ccc(Cl)cc1N(C)C(=O)C1CCCN(c2ncnc3onc(-c4ccc(F)cc4)c23)C1` (stereo not given), the Potency result was “inactive”.
Then `O=[N+]([O-])c1cccc(-c2nnc3c4ccccc4c4ccccc4n23)c1`, with “inactive”.
Under `COc1ccc(C)cc1NC(=O)C(=O)NCCc1sc(-c2cccc(C)c2)nc1C` stands “inactive”; under `O=C(NC1CC(=O)N(c2ccc(Cl)cc2)C1)C1CCCC1` (stereo not given), “inactive”.
